# Test results: PubChem BioAssay
# Calls of active or inactive are those of the source. Unless noted, how the calls were made is not given here.
# Experiments:
# [1] = anti-His antibody binders, primary screen, artefact control for SMM control protein annotation, biochemical, small-molecule microarray, 635 nm fluorescence (AID 1128); settings: anti-His Alexa647 antibody binding, higher = more signal;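 further: score merges feature fluorescence with signal-to-noise for each printed compound spot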
# [2] = system: Human papillomavirus type 1a E7 protein (residues 1-88); test: HPV1a E7 small-molecule binders, primary screen, biochemical, small-molecule microarray, residues 1-88, 635 nm (AID 1129); settings: small-molecule microarray binding, fluorescence 635 nm; higher = more signal
# [3] = target: Focal adhesion kinase 1 (Homo sapiens) (UniProt Q05397); test: small-molecule microarray binders of FAK, primary screen, biochemical, 635/667 nm fluorescence, BSA, DTT (AID 1130); settings: PTK2 binding, 635 nm fluorescence, higher = more signal;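 further: composite of spot emission at 667 nm and signal to noise over triplicate slides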
# [4] = system: Fibrinogen (Alexa647-labelled); test: fibrinogen binders on compound microarrays, profiling panel, artefact control for SMM control-protein annotation, biochemical, small-molecule microarray, 635/667 nm fluorescence (AID 1131); settings: fibrinogen-A647 binding fluorescence, higher = more signal;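 further: z-score merges 667 nm fluorescence with per-spot signal-to-noise over triplicate slides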
# [5] = target: Follistatin (Homo sapiens) (UniProt P19883); test: follistatin binders on small-molecule microarrays, primary screen, biochemical, small-molecule microarray, 635/667 nm fluorescence (AID 1132); settings: FST binding, 635 nm fluorescence, higher = more signal
# [6] = target: Fibroblast growth factor 2 (Homo sapiens) (UniProt P09038); test: FGF2 binders on small-molecule microarrays, primary screen, biochemical, small-molecule microarray, 635/667 nm fluorescence (AID 1133); settings: small-molecule microarray binding, FGF2, fluorescence 635/667; higher = more signal
# [7] = mitochondrial membrane potential change in A549 cells, profiling panel, cell-based, JC-1 fluorescence, basal, 24 h, 100 nL (AID 1138); settings: higher = more signal;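 further: A549 lung adenocarcinoma cells under basal conditions with no added stimulus; test concentration not given here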
# Lefty1 = Lefty1 binders on small-molecule microarrays, primary screen, biochemical, small-molecule microarray, 635/667 nm fluorescence (AID 1139); settings: small-molecule microarray binding, fluorescence 635/667; higher = more signal
# [8] = system: wheat germ agglutinin (Triticum aestivum), Alexa647-labelled; test: wheat germ agglutinin binders on compound microarrays, profiling panel, artefact control for SMM control-protein annotation, biochemical, small-molecule microarray, 635/667 nm fluorescence (AID 1140); settings: WGA-A647 binding, 635 nm fluorescence, higher = more signal;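 further: score merges 667 nm feature emission with signal to noise over triplicate slides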
# [9] = target: Luciferin 4-monooxygenase (Photinus pyralis) (UniProt P08659); test: firefly luciferase enzyme inhibitors, primary screen, biochemical, luminescence, purified enzyme, 2006 set (AID 1141); settings: SteadyGlo luminescence, 30 min, higher = more signal, called active from +8 up or from −8 down;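 further: cell-free assay with purified firefly luciferase at 100 ng per well in PBS; test concentration not given here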
# [10] = system: Wnt5a (protein binding on small-molecule microarray); test: Wnt5a binders on small-molecule microarray, primary screen, biophysical, 635/667 nm fluorescence (AID 1142); settings: 635 nm fluorescence, higher = more signal;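 further: fluorescence read at 667 nm with signal to noise per printed feature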
# [11] = cell viability in Huh7 cells, primary screen, cytotoxicity control for HCV replication inhibitor project, CellTiter-Glo luminescence, basal, 48 h (AID 1143); settings: Huh7 HCV replicon, higher = more signal, called active from +8 up or from −8 down;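 further: Huh7 hepatoma cells carrying a hepatitis C replication reporter with no stimulus; test concentration not given here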
# [12] = P. aeruginosa biofilm formation inhibitors, primary screen, PAO1 strain, BacTiter-Glo luminescence, LB-PBS (AID 1144); settings: 12 h, higher = more signal
# [13] = CREB reporter modulators without forskolin, primary screen, cell-based, PC12, CRE-LacZ reporter, unstimulated (AID 1145); settings: no forskolin, luminescence, 4.5 h, higher = more signal, called active from +8 up or from −8 down
# [14] = CREB reporter modulators under forskolin, primary screen, cell-based, PC12, CRE-LacZ reporter, forskolin-stimulated (AID 1146); settings: luminescence, 4.5 h, higher = more signal, called active from +8 up or from −8 down;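 further: PC12 cells with 6xCRE LacZ reporter stimulated by forskolin 10 µM; beta-galactosidase reporter signal reflecting CREB driven transcription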
# [15] = target: Streptavidin (Streptomyces avidinii) (UniProt P22629); test: streptavidin binders on small-molecule microarray, primary screen, artefact control for SMM compound annotation, biophysical, 635/667 nm fluorescence (AID 1147); settings: streptavidin binding, higher = more signal;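 further: signal reflects streptavidin binding to arrayed compounds as a control protein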
# [16] = small-molecule binders of probe aInhba, primary screen, biochemical, small-molecule microarray, 635/667 nm fluorescence (AID 1148); settings: higher = more signal;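 further: score merges 667nm spot fluorescence with signal-to-noise for antibody binding to printed compounds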
# Torsin-1A (Homo sapiens) [17] = target: Torsin-1A (Homo sapiens) (UniProt O14656); test: torsin A binders from cell lysate, primary screen, small-molecule microarray, wild-type, 635/667 nm (AID 1149); settings: COS7 hTOR1A-WT lysate, 635 nm fluorescence, higher = more signal
# Torsin-1A (Homo sapiens) [18] = target: Torsin-1A (Homo sapiens) (UniProt O14656); test: small-molecule binders of mutant TOR1A in lysate, primary screen, cell lysate, small-molecule microarray, COS7 lysate, 635/667 nm fluorescence (AID 1150); settings: COS7 hTOR1A mutant lysate, 635 nm fluorescence, higher = more signal;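 further: score pools 667 nm emission and signal to noise measuring lysate protein binding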
# [19] = system: Sonic hedgehog protein (Shh); test: small-molecule binders of Shh protein, primary screen, biochemical, small-molecule microarray, 635/667 nm fluorescence (AID 1151); settings: small-molecule microarray binding, 635 nm fluorescence; higher = more signal;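 further: Shh protein binding to compounds spotted on small-molecule microarray slides; score combines spot fluorescence intensity with signal-to-noise across triplicate slides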
# Torsin-1A (Homo sapiens), sequence (O14656 whole entry, looked up): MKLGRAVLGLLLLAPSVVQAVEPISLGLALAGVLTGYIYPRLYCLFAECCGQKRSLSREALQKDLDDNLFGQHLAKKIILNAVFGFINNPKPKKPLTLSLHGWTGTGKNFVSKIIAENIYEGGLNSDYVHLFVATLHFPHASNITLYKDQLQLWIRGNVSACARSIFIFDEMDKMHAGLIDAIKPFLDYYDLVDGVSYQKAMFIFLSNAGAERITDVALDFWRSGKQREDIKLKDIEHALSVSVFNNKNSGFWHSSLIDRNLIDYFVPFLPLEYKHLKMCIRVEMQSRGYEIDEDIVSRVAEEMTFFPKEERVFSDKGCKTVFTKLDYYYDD
# Follistatin (Homo sapiens), sequence (P19883 whole entry, looked up): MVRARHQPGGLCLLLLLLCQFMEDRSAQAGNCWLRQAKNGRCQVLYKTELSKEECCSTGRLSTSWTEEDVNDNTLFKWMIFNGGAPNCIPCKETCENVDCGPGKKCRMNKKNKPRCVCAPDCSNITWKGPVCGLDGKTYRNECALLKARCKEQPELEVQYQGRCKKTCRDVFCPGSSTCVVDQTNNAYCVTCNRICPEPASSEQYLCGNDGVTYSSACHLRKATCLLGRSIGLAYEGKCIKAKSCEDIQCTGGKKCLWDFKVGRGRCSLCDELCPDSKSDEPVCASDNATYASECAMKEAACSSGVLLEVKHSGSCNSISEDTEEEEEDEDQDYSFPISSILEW
# Focal adhesion kinase 1 (Homo sapiens), sequence (Q05397 whole entry, looked up): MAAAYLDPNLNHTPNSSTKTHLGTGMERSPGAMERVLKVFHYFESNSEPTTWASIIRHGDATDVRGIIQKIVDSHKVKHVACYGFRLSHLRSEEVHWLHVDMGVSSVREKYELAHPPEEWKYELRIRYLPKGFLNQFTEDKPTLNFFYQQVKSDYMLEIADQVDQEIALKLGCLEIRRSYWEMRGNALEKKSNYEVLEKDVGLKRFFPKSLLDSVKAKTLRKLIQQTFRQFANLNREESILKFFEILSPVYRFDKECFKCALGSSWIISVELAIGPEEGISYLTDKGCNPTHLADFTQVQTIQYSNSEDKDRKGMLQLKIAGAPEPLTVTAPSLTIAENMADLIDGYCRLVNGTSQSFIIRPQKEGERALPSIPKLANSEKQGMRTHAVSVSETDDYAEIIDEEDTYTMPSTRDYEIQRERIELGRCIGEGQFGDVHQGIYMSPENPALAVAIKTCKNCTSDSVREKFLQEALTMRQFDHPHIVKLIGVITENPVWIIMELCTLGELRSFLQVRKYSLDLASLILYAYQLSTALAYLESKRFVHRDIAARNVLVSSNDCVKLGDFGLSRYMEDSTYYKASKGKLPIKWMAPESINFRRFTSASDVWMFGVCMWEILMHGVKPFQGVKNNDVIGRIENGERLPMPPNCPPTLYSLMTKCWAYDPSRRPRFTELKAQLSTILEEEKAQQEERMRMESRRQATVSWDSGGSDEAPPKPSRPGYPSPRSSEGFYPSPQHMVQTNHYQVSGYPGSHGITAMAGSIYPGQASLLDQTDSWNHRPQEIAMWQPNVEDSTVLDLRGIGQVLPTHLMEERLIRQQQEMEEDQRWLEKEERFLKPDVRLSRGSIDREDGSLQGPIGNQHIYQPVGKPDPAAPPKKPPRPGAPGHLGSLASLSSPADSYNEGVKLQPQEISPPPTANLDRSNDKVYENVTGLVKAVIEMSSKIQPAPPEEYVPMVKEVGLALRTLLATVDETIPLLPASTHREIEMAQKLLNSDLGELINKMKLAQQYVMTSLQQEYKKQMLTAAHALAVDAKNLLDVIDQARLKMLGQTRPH
# Streptavidin (Streptomyces avidinii), sequence (P22629 whole entry, looked up): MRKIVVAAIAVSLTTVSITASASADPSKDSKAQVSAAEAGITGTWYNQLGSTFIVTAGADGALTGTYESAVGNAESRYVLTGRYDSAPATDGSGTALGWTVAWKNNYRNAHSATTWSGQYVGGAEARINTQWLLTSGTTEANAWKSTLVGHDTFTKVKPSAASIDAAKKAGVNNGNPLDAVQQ
# Fibroblast growth factor 2 (Homo sapiens), sequence (P09038 whole entry, looked up): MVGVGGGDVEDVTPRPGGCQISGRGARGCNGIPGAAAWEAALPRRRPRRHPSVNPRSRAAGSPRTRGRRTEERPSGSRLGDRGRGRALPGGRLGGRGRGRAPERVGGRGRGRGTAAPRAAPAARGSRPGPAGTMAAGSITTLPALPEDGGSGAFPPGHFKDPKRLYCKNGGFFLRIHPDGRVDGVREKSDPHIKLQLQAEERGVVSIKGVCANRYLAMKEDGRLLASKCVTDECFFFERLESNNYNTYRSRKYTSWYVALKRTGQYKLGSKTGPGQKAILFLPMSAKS
# Luciferin 4-monooxygenase (Photinus pyralis), sequence (P08659 whole entry, looked up): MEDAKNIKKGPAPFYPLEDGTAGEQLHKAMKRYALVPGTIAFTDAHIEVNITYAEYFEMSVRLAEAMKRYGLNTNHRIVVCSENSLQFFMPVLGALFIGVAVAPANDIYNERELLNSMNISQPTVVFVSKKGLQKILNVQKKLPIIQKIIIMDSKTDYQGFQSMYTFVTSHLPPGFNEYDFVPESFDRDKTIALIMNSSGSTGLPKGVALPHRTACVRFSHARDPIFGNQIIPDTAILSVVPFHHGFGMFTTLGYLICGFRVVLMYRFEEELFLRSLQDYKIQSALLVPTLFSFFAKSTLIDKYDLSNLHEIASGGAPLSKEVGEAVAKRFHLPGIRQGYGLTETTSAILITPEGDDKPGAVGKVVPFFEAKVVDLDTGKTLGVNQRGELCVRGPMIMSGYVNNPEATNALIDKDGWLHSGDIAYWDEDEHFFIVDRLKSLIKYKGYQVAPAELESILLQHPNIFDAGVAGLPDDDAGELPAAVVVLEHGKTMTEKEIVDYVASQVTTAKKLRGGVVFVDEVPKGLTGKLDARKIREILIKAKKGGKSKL
SMILES,composite z-score [1],composite z-score [2],composite z-score [3],composite z-score [4],composite z-score [5],composite z-score [6],z-score [7],composite z-score (Lefty1),composite z-score [8],z-score [9],composite z-score [10],z-score [11],z-score [12],z-score [13],z-score [14],composite z-score [15],composite z-score [16],composite z-score (Torsin-1A (Homo sapiens) [17]),composite z-score (Torsin-1A (Homo sapiens) [18]),composite z-score [19]
COCCOC(=O)N1C(=O)[C@@]2(c3cc(C#CCNC(N)=O)ccc31)[C@H](c1ccccc1OCCO)N1[C@H](c3ccccc3)[C@H](c3ccccc3)OC(=O)[C@H]1[C@@H]2C(=O)N1CCN(c2ncccn2)CC1,1.94,0.74,0.491,0.714,0.705,1.55,-1.08,0.296,0.727,-1.9 (inactive),0.734,-1.96 (inactive),-0.897 (inactive),-0.465 (inactive),2.16 (inactive),0.29,0.0497,0.303,0.923,0.966
C#CCCCON=C1C[C@@H](O)[C@@H](O)[C@@H]2[C@@H]3C(=O)N(CCC(=O)OCC)C(=O)[C@@H]3CC[C@@H]12,-0.264,-0.0592,0.934,0.211,-1.11,-0.823,-0.139,-0.655,0.662,0.224 (inactive),0.109,0.402 (inactive),-0.262 (inactive),1.15 (inactive),-0.0962 (inactive),0.842,0.027,-0.343,0.612,-0.948
COC(=O)[C@H](C)NC(=O)CCC1CC(OC(=O)NCCc2ccc(F)cc2)CC2(CCCC(COC(=O)NCC(c3ccccc3)c3ccccc3)O2)O1 (stereo not given in full),0.862,1.18,0.548,0.834,0.342,0.0725,0.549,0.483,0.958,0.467 (inactive),-0.073,-0.169 (inactive),-0.0102 (inactive),1.27 (inactive),-0.187 (inactive),0.688,-0.0044,-0.311,0.387,0.282
CC(C)NC(=O)[C@@]1(c2ccc([N+](=O)[O-])cc2)CC(=O)N(CC23CC4CC(CC(C4)C2)C3)[C@@H]1c1ccc(CO)cc1I,0.0833,1.14,0.457,-0.206,1.06,0.444,1.01,-0.167,0.403,0.355 (inactive),0.492,-5.69 (inactive),0.017 (inactive),0.531 (inactive),0.0456 (inactive),0.131,0.0435,0.484,0.369,0.746
CCOC(=O)CCN1C(=O)[C@H]2[C@H]3[C@H](O)[C@H](O)CC(=NOCc4ccccc4)[C@@H]3CC[C@H]2C1=O,-0.261,0.717,0.163,0.983,0.722,0.383,-0.217,0.963,-0.0855,0.883 (inactive),-0.0682,-1.25 (inactive),0.324 (inactive),-0.294 (inactive),0.0433 (inactive),0.115,-0.186,0.434,0.496,0.612
C=CCC(OC(C)=O)[C@@H]1[C@@H](N(Cc2cc3ccccc3o2)C(=O)Cc2ccc(F)cc2)c2cc(OCCCO)ccc2N1C(=O)Cc1ccc(OC)cc1 (stereo not given in full),-0.419,-1.14,-0.0602,0.0188,0.354,-0.271,0.919,0.158,0.0264,-0.188 (inactive),-0.368,-0.276 (inactive),0.00133 (inactive),1.27 (inactive),0.515 (inactive),0.0444,-0.045,-0.499,-0.522,0.603
COC(=O)CC1OC1[C@H](C)[C@@H](OC)C(C)C (stereo not given in full),-0.0177,0.212,-0.405,0.745,0.623,0.443,3.01,0.786,0.733,-1.73 (inactive),-0.0087,-0.229 (inactive),-0.183 (inactive),1.47 (inactive),-0.213 (inactive),-0.329,-0.0963,0.436,0.0299,0.813
C=C(/C(=C/C[C@H](OC(=O)c1ccncc1)c1ccc(OCCO)cc1)c1cnc2ccccc2c1)C(C)C,0.426,1.21,0.144,0.853,1.47,1.82,1.26,1.52,0.843,-2.12 (inactive),1.32,-2.02 (inactive),-0.295 (inactive),6.42 (inactive),-0.429 (inactive),1.3,0.0471,1.12,0.551,2.16
COCCNC(=O)OCC1CCCC2(CC(OC(=O)NCCc3ccc(F)cc3)CC(CCC(=O)N[C@@H](C)C(=O)OC)O2)O1 (stereo not given in full),1,1.12,0.104,0.895,1.26,1.18,1.28,0.969,0.618,0.349 (inactive),0.156,-0.126 (inactive),0.252 (inactive),0.374 (inactive),-0.448 (inactive),0.753,-0.128,0.267,-0.0343,1.09
CCOC(=O)NN=C1C[C@@H](O)[C@@H](O)[C@@H]2[C@@H]3C(=O)N(CC)C(=O)[C@@H]3CC[C@@H]12,0.249,0.707,0.25,0.356,0.314,-0.0549,0.0102,0.476,-0.203,0.439 (inactive),-0.0087,0.225 (inactive),-0.0164 (inactive),-0.205 (inactive),0.104 (inactive),-0.124,-0.324,0.0252,-0.0727,0.784
